According to PubChem BioAssay AID1865 (National Center for Advancing Translational Sciences (NCATS), 2009):
Values joined by “and” are separate entries in the source; they are usually repeats but may differ in a detail not shown here. Identical values can stand only once. In all, about 280,000 compounds went through this assay and about 540 (0.19%) were called active. Not shown: some 2% with an inconclusive outcome. The call rests on the fitted dose curve; in most records, active means well fitted activation curve with a large enough effect; inconclusive means small, poorly fitted or top-dose-only effect; inactive means flat fitted curve, though single readings scatter. Shown is part of a subset that was picked to be rich in actives. Some compounds were tested as several samples or in several runs, with calls that do not always agree.

Assay: Quantitative High-Throughput Screen for Regulators of Epigenetic Control; further: nearly all actives have a fitted effect of over 60% in size; on GFP activation: % of control where 0% means no effect
Conditions: murine LDR cells, GFP reporter derepression, 30 h; series mostly up to 53.9 µM; GFP activation: at the top concentration
Source text: NIH Molecular Libraries Screening Centers Network [MLPCN] NIH Chemical Genomics Center [NCGC] MLSCN Grant: 1 X01 MH079860-01 Assay Provider: Elisabeth D. Martinez, University of Texas SW Medical Center NCGC Assay Overview: The Locus Derepression (LDR) assay detects the derepression or induction of a GFP reporter that is stably integrated in a genomic region of murine cells that is presumably silenced. Transcription of the GFP reporter is controlled by a CMV promoter, which normally is constitutively active. However, this cell line, termed LDR, was selected for lack of constitutive production of GFP. GFP production can be induced by incubating the cells with histone deacetylase or DNA methyltransferase inhibitors (Martinez et al., 2006). Compounds that derepress or induce this reporter locus are identified by enumerating GFP positive cells using a laser-scanning microplate cytometer (Auld et al., 2006). This assay was screened against the MLSMR earlier (AID 597; (Johnson et al., 2008) and has been rescreened here against the expanded collection.
NCGC Assay Protocol Summary: Three hundred LDR cells in 5 uL per well were dispensed into black, clear-bottom 1536-well plates. Twenty-three nL compound was transferred to the assay plate and cells were incubated 30 hours at 37 C. Medium was removed, cells were washed two times with PBS, and GFP-positive cells were enumerated as fluorescent objects between the sizes of 20 to 120 um width and depth using an Acumen Explorer. References Auld, DS, Johnson, RL, Zhang, YQ, Veith, H, Jadhav, A, Yasgar, A, Simeonov, A, Zheng, W, Martinez, ED, Westwick, JK, Austin, CP, Inglese, J (2006). Fluorescent protein-based cellular assays analyzed by laser-scanning microplate cytometry in 1536-well plate format. Methods Enzymol 414: 566-89. Johnson, RL, Huang, W, Jadhav, A, Austin, CP, Inglese, J, Martinez, ED (2008). A quantitative high-throughput screen identifies potential epigenetic modulators of gene expression. Anal Biochem 375: 237-48. Martinez, ED, Dull, AB, Beutler, JA, Hager, GL (2006). High-content fluorescence-based screening for epigenetic modulators. Methods Enzymol 414: 21-36.
Potency means the concentration at half of the fitted maximal effect.

Structure (SMILES)	Potency	GFP activation
CCCn1c(C(=O)c2ccccc2OC)nc2ccccc21		-2.57% (inactive)
N#CC(C#N)=Cc1cc(O)c(O)c([N+](=O)[O-])c1	inactive and 17.8 µM (active)	
CC(=O)c1c(O)c(C)c(O)c(Cc2c(O)c3c(c(C(=O)/C=C\c4ccccc4)c2O)OC(C)(C)C=C3)c1O		-2.7% (inactive)
COc1ccccc1-c1[se]c2ccccc2c1I		0.901% (inactive)
CC1=CC(=Cc2sc3ccccc3[n+]2C)C=C(C)O1	11.2 µM (active)	
CC(C)(Cc1c[nH]c2ccc(Cl)cc12)NCCOc1ccccc1OCC1CC1	inactive	
CC(C)(O)c1[se]c2ccccc2c1I		3.15% (inactive)
CCOc1ccc(CNC(=O)c2cccc(Nc3nc4ccccc4n4nnnc34)c2)cc1OC	20 µM (active)	
NC[C@H](O)c1ccc(O)cc1		1.37% [at 16.9 µM] (inactive)
Fc1ccc(C(OCCN2CCN(C/C=C\c3ccccc3)CC2)c2ccc(F)cc2)cc1		3.24% (inactive)
C[C@]12CC[C@H](O)C[C@@H]1CC[C@H]1[C@H]2CC[C@]2(C)C(=O)CC[C@@H]12	inactive	
CCCCCCCCc1[se]c2ccccc2c1Br		5.52% (inactive)
C[C@@]12CC[C@H]3[C@@H](CC[C@]4(O)C[C@H](O)CC[C@@]34C=O)[C@]1(O)CC[C@@H]2C1=CC(=O)OC1		4.11% [at 16.9 µM] (inactive)
CN[C@@H]1C[C@H]2O[C@@](C)([C@@H]1OC)n1c3ccccc3c3c4c(c5c6ccccc6n2c5c31)C(=O)NC4	inactive	
COc1cc(Cn2c(N)c(C(=O)NCc3ccco3)c3nc4ccccc4nc32)cc(OC)c1OC		1.22% (inactive)
